“And” between values parts separate entries of the source, which are not always exact repeats. Equal entries are not always repeated. Some structures have more than one record in an assay (separate samples or runs), and their calls can disagree. The source made the active and inactive calls. The calls were made as follows: active = hit-call score of the fitted dose curve at least 0.9, where 1 is the maximum; inactive = score below 0.9.
biological target: Retinoic acid receptor alpha (Homo sapiens) (UniProt P10276); assay: ATG_DR5_RAR_CIS: Attagene CIS-FACTORIAL HepG2 Assay for human Retinoic Acid Receptor Alpha (RARE), DR5 submotif (AID 2282934); settings: HepG2 Attagene cis-factorial RARE DR5 reporter, mRNA; actives raise or lower the signal;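 as to AC50: reporter responds to endogenous RAR alpha beta and gamma in HepG2 not RARA alone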
How it was run: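 Endpoint fitted in both directions relative to DMSO as negative control. It reflects DR5 cis-element reporter mRNA induction in transiently transfected HepG2 cells, measured 24 h after dosing through RT-PCR and fluorescent capillary electrophoresis.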

Sequence of Retinoic acid receptor alpha (Homo sapiens) (P10276 whole entry, looked up): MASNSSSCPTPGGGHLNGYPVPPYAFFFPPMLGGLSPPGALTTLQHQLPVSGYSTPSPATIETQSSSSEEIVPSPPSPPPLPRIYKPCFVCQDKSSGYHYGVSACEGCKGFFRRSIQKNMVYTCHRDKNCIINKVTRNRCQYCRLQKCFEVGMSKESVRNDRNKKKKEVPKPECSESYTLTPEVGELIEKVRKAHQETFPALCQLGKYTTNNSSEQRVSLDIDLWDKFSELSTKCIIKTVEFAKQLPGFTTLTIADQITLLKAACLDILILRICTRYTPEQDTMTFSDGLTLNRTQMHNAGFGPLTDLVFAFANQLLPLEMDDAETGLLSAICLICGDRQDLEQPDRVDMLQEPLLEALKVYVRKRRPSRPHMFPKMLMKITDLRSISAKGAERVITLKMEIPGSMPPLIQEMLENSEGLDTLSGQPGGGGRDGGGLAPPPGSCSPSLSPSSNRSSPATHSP

| Structure (SMILES) | outcome | AC50 |
| --- | --- | --- |
| COc1cccc(C=O)c1 | inactive | – |
| COc1ccc(OC)c(C=O)c1 | inactive | – |
| COc1cc2c(cc1OC)[C@@]13CCN4CC5=CCO[C@H]6CC(=O)N2[C@H]1[C@H]6[C@H]5C[C@H]43 | inactive | – |
| ClC1=C(Cl)[C@]2(Cl)[C@@H]3[C@@H](Cl)[C@@H](Cl)C[C@@H]3[C@@]1(Cl)C2(Cl)Cl | inactive | – |
| CC(C)(C)c1cc(O)ccc1O | inactive | – |
| O=C(O)C(F)(F)C(F)(F)C(F)(F)C(F)(F)C(F)(F)C(F)(F)F | inactive | – |
| CC(C)(OO)c1ccccc1 | – | 48.2 µM (active) |
| CCOP(=S)(OCC)Oc1ccc(S(C)=O)cc1 (stereo not given) | inactive | – |
| C[C@]12CCC(=O)C[C@@H]1CC[C@@H]1[C@@H]2CC[C@]2(C)[C@@H](O)CC[C@@H]12 | inactive | – |
| CN(C)N=O | inactive | – |
| CCN1CCC2(CC1)COc1cc3c(cc12)N(C(=O)c1ccc(-c2ccc(-c4nnc(C)o4)cc2C)cc1)CC3 | inactive | – |
| ClCC(Cl)CCl | inactive | – |
| O=C1C2(Cl)C3(Cl)C4(Cl)C(Cl)(Cl)C5(Cl)C3(Cl)C1(Cl)C5(Cl)C24Cl (stereo not given) | inactive | 20.9 µM (active) |
| [O-][Cl+2]([O-])O | inactive | – |
| O=C/C=C/c1ccccc1 | inactive | – |
| CCC(C)c1cccc(C(C)CC)c1O (stereo not given) | inactive | – |
| CC(C)(c1ccc(OCC2CO2)cc1)c1ccc(OCC2CO2)cc1 (stereo not given) | inactive | – |
| COP(=S)(OC)Oc1cc(Cl)c(Cl)cc1Cl | inactive | – |

| Structure (SMILES) | outcome | AC50 |
| --- | --- | --- |
| O=C(c1ccccc1)C(Cl)Cl | inactive | – |
| c1ccc(N=NNc2ccccc2)cc1 | inactive | – |
| CC(C#N)CCC#N (stereo not given) | inactive | – |
| C(=NC1CCCCC1)=NC1CCCCC1 | inactive | – |
| O=c1[nH]c(=O)[nH]c(=O)[nH]1 | inactive | – |
| Cl/C=C/Cl | inactive | – |
| Cc1ccc(N)cc1Cl | inactive | – |
| C[C@]12CC[C@H](O)CC1=CC[C@@H]1[C@@H]2CC[C@]2(C)C(=O)CC[C@@H]12 | inactive | – |
| CCCCCCCCc1ccc(O)cc1 | inactive | – |
| CCSC(C)CC1CC(=O)C(C(CC)=NOC/C=C/Cl)=C(O)C1 (stereo not given) | inactive | – |
| O=C(O)C(F)(F)C(F)(F)C(F)(F)C(F)(F)C(F)(F)C(F)(F)C(F)(F)C(F)(F)C(F)(F)C(F)(F)F | inactive | 129 µM (active) |
| CC(C)c1cccc(C(C)C)c1O | inactive | – |
| CC(C)c1ccc(CO)cc1 | inactive | – |
| CC1(C)Cc2cccc(O)c2O1 | inactive | – |
| CCOP(=O)(CN(CCO)CCO)OCC | inactive | – |
| N#Cc1ccccn1 | inactive | – |
| COc1ccccc1OC | inactive | – |

biological target: Transcription factor E2F1 (Homo sapiens) (UniProt Q01094); assay: ATG_E2F_CIS: Attagene CIS-FACTORIAL HepG2 Assay for human E2F Transcription Factor 1 (AID 2282935); settings: HepG2 Attagene cis-reporter, E2F reporter RNA transcripts; actives raise or lower the signal
How it was run: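 In this cis-factorial format, endogenous factor activity drives transfected reporters in HepG2; transcripts collected at 24 h are quantified by fluorescence after RT-PCR and capillary separation.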

Sequence of Transcription factor E2F1 (Homo sapiens) (Q01094 whole entry, looked up): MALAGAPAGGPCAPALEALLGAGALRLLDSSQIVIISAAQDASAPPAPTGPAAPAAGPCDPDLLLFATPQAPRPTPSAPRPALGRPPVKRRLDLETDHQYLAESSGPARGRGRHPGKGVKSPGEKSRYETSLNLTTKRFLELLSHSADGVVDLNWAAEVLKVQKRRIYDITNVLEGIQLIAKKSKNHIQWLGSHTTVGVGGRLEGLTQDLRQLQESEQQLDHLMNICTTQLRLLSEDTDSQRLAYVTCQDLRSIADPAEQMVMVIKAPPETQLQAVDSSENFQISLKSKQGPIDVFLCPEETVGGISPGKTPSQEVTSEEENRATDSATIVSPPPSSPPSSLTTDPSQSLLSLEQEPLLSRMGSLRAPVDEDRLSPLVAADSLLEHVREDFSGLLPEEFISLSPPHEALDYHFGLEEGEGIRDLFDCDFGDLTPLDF

| Structure (SMILES) | outcome | AC50 |
| --- | --- | --- |
| COc1cccc(C=O)c1 | inactive | – |
| COc1ccc(OC)c(C=O)c1 | inactive | – |
| COc1cc2c(cc1OC)[C@@]13CCN4CC5=CCO[C@H]6CC(=O)N2[C@H]1[C@H]6[C@H]5C[C@H]43 | inactive | – |
| ClC1=C(Cl)[C@]2(Cl)[C@@H]3[C@@H](Cl)[C@@H](Cl)C[C@@H]3[C@@]1(Cl)C2(Cl)Cl | inactive | – |
| CC(C)(C)c1cc(O)ccc1O | – | 66.5 µM (active) |
| O=C(O)C(F)(F)C(F)(F)C(F)(F)C(F)(F)C(F)(F)C(F)(F)F | inactive | – |
| CC(C)(OO)c1ccccc1 | inactive | – |
| CCOP(=S)(OCC)Oc1ccc(S(C)=O)cc1 (stereo not given) | inactive | – |
| CN(C)N=O | inactive | – |
| CCN1CCC2(CC1)COc1cc3c(cc12)N(C(=O)c1ccc(-c2ccc(-c4nnc(C)o4)cc2C)cc1)CC3 | inactive | – |
| ClCC(Cl)CCl | inactive | – |
| O=C1C2(Cl)C3(Cl)C4(Cl)C(Cl)(Cl)C5(Cl)C3(Cl)C1(Cl)C5(Cl)C24Cl (stereo not given) | inactive | 11.1 µM (active) |
| [O-][Cl+2]([O-])O | inactive | – |
| O=C/C=C/c1ccccc1 | inactive | – |
| CCC(C)c1cccc(C(C)CC)c1O (stereo not given) | inactive | – |
| CC(C)(c1ccc(OCC2CO2)cc1)c1ccc(OCC2CO2)cc1 (stereo not given) | inactive | – |
| COP(=S)(OC)Oc1cc(Cl)c(Cl)cc1Cl | inactive | – |
| O=C(c1ccccc1)C(Cl)Cl | inactive | – |

| Structure (SMILES) | outcome | AC50 |
| --- | --- | --- |
| c1ccc(N=NNc2ccccc2)cc1 | inactive | – |
| CC(C#N)CCC#N (stereo not given) | inactive | – |
| C(=NC1CCCCC1)=NC1CCCCC1 | inactive | – |
| O=c1[nH]c(=O)[nH]c(=O)[nH]1 | inactive | – |
| Cl/C=C/Cl | inactive | – |
| Cc1ccc(N)cc1Cl | inactive | – |
| C[C@]12CC[C@H](O)CC1=CC[C@@H]1[C@@H]2CC[C@]2(C)C(=O)CC[C@@H]12 | inactive | – |
| CCCCCCCCc1ccc(O)cc1 | inactive | – |
| CCSC(C)CC1CC(=O)C(C(CC)=NOC/C=C/Cl)=C(O)C1 (stereo not given) | inactive | – |
| O=C(O)C(F)(F)C(F)(F)C(F)(F)C(F)(F)C(F)(F)C(F)(F)C(F)(F)C(F)(F)C(F)(F)C(F)(F)F | inactive | – |
| CC(C)c1cccc(C(C)C)c1O | inactive | – |
| CC(C)c1ccc(CO)cc1 | inactive | – |
| CC1(C)Cc2cccc(O)c2O1 | inactive | – |
| CCOP(=O)(CN(CCO)CCO)OCC | inactive | – |
| N#Cc1ccccn1 | inactive | – |
| COc1ccccc1OC | inactive | – |
| Oc1cccc2cccnc12 | inactive | – |

system: not listed separately; assay: ATG_E_Box_CIS: Attagene CIS-FACTORIAL HepG2 Assay for human Enhancer Box (E-box) (AID 2282936); settings: HepG2 E-box cis-reporter transcription, actives raise or lower the signal
How it was run: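 Measured 24 h post-dosing in HepG2 cells transfected with multiple cis-regulated reporter units, signal being reporter mRNA induction detected by fluorescent RT-PCR with capillary electrophoresis; gain or loss fitted against DMSO.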

| Structure (SMILES) | outcome | AC50 |
| --- | --- | --- |
| COc1cccc(C=O)c1 | inactive | – |
| COc1ccc(OC)c(C=O)c1 | inactive | – |
| COc1cc2c(cc1OC)[C@@]13CCN4CC5=CCO[C@H]6CC(=O)N2[C@H]1[C@H]6[C@H]5C[C@H]43 | inactive | – |
| ClC1=C(Cl)[C@]2(Cl)[C@@H]3[C@@H](Cl)[C@@H](Cl)C[C@@H]3[C@@]1(Cl)C2(Cl)Cl | inactive | – |
| CC(C)(C)c1cc(O)ccc1O | inactive | – |
| O=C(O)C(F)(F)C(F)(F)C(F)(F)C(F)(F)C(F)(F)C(F)(F)F | inactive | – |
| CC(C)(OO)c1ccccc1 | – | 55.2 µM (active) |
| CCOP(=S)(OCC)Oc1ccc(S(C)=O)cc1 (stereo not given) | inactive | – |
| C[C@]12CCC(=O)C[C@@H]1CC[C@@H]1[C@@H]2CC[C@]2(C)[C@@H](O)CC[C@@H]12 | inactive | 24 µM (active) and 23.2 µM (active) and 13.8 µM (active) |
| CC(C)(C)CC(C)(C)c1ccc(O)cc1 | inactive | 8.06 µM (active) |
| CN(C)N=O | inactive | – |
| CCN1CCC2(CC1)COc1cc3c(cc12)N(C(=O)c1ccc(-c2ccc(-c4nnc(C)o4)cc2C)cc1)CC3 | inactive | – |
| ClCC(Cl)CCl | inactive | – |
| O=C1C2(Cl)C3(Cl)C4(Cl)C(Cl)(Cl)C5(Cl)C3(Cl)C1(Cl)C5(Cl)C24Cl (stereo not given) | inactive | 5.67 µM (active) and 5.25 µM (active) |
| [O-][Cl+2]([O-])O | inactive | – |
| O=C/C=C/c1ccccc1 | inactive | – |
| CCC(C)c1cccc(C(C)CC)c1O (stereo not given) | inactive | – |
| CC(C)(c1ccc(OCC2CO2)cc1)c1ccc(OCC2CO2)cc1 (stereo not given) | – | 52.4 µM (active) |
| COP(=S)(OC)Oc1cc(Cl)c(Cl)cc1Cl | inactive | – |

| Structure (SMILES) | outcome | AC50 |
| --- | --- | --- |
| O=C(c1ccccc1)C(Cl)Cl | – | 10.9 µM (active) |
| c1ccc(N=NNc2ccccc2)cc1 | inactive | – |
| CC(C#N)CCC#N (stereo not given) | inactive | – |
| C(=NC1CCCCC1)=NC1CCCCC1 | – | 33.4 µM (active) |
| O=c1[nH]c(=O)[nH]c(=O)[nH]1 | inactive | – |
| Cl/C=C/Cl | inactive | – |
| Cc1ccc(N)cc1Cl | inactive | – |
| C[C@]12CC[C@H](O)CC1=CC[C@@H]1[C@@H]2CC[C@]2(C)C(=O)CC[C@@H]12 | inactive | – |
| CCCCCCCCc1ccc(O)cc1 | inactive | – |
| CCSC(C)CC1CC(=O)C(C(CC)=NOC/C=C/Cl)=C(O)C1 (stereo not given) | inactive | – |
| O=C(O)C(F)(F)C(F)(F)C(F)(F)C(F)(F)C(F)(F)C(F)(F)C(F)(F)C(F)(F)C(F)(F)C(F)(F)F | inactive | 54.5 µM (active) |
| CC(C)c1cccc(C(C)C)c1O | inactive | – |
| CC(C)c1ccc(CO)cc1 | inactive | – |
| CC1(C)Cc2cccc(O)c2O1 | inactive | – |
| CCOP(=O)(CN(CCO)CCO)OCC | inactive | – |
| N#Cc1ccccn1 | inactive | – |
| COc1ccccc1OC | inactive | – |
| Oc1cccc2cccnc12 | inactive | 69.2 µM (active) |

Source: PubChem BioAssay (EPA / NIEHS)
